High-throughput results (PubChem BioAssay)
This is one part of a sample in which hits are shown more often than they occur.
IDE exosite inh: insulin-degrading enzyme (human) exo-site inhibition; P14735; purified IDE, FL-6b probe fluorescence polarization; stronger effect = lower value; z-score at 20 µM; hit rate 6.3% among 17,000; AID 1259349;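 active = z-score of -3 or lower, meaning strong loss of probe binding signal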;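 note: His-tagged human IDE residues 42-1019 made in E. coli with 30 nM FL-6b probe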
Starred values were filed as active, the others as inactive.

SMILES	IDE exosite inh
CN1CCCCN2[C@H](CO)[C@H](c3ccc(-c4ccc(F)cc4)cc3)[C@H]2C1	0.4
CC(C)CC#Cc1ccc([C@@H]2[C@@H](CO)N3C(=O)CN(C(=O)Cc4ccccc4)C[C@@H]23)cc1	1.8
C/C=C/c1ccc([C@@H]2[C@@H](CO)N(C(C)=O)[C@@H]2CN(C)S(C)(=O)=O)cc1	3
CO[C@H]1CN(C)C(=O)c2ccc(NC(=O)Nc3c(C)noc3C)cc2OC[C@H](C)N(CCC(F)(F)F)C[C@@H]1C	-0.37
COc1cccc(C#Cc2ccc([C@H]3[C@H]4CN(C(C)=O)CC(=O)N4[C@H]3CO)cc2)c1	-7.9*
O=C1CN(S(=O)(=O)Cc2ccccc2)C[C@H]2[C@@H](c3ccc(C#CCC4CCCC4)cc3)[C@@H](CO)N12	2.2
COc1ccc2c3c([nH]c2c1)[C@H](CO)N(C(=O)Nc1ccc(F)cc1)CC31CCN(C(=O)Cc2ccncc2)CC1	1.2
CN(C)CC#Cc1ccc([C@@H]2[C@@H](CO)N3CCCCN(C(=O)Nc4ccc(F)cc4)C[C@H]23)cc1	1.9
COc1cccc(-c2ccc([C@H]3[C@@H](C#N)N(C(=O)Cc4ccncc4)[C@@H]3CO)cc2)c1	-3.8*
O=C1CN(S(=O)(=O)Cc2ccccc2)C[C@@H]2[C@H](c3ccc(C#Cc4ccccc4)cc3)[C@H](CO)N12	-3.5*
OC[C@@H]1[C@@H](c2ccc(C#Cc3ccccc3F)cc2)[C@H]2CN(CC3CCOCC3)CCCCN12	2.2
CC(=O)NC[C@@H]1[C@H](c2ccc(-c3ccccc3F)cc2)[C@H](CO)N1C(C)=O	2.9
CCNC[C@@H]1[C@@H](c2ccc(-c3ccc(F)cc3)cc2)[C@H](CO)N1S(C)(=O)=O	2.8
COc1ccc2c3c([nH]c2c1)[C@H](CO)N(S(=O)(=O)c1ccccc1)CC31CCN(C)CC1	-1.3
CCC(=O)N1CCCCN2[C@H](C1)[C@H](c1ccc(-c3ccc(F)cc3)cc1)[C@@H]2CO	1.5
CCC(=O)N1CC2(CN(Cc3ccc(F)cc3)C2)c2c(n(C)c3cc(OC)ccc23)[C@@H]1CO	0.21
O=C(Nc1cccc(F)c1)N1CC(=O)N2[C@H](CO)[C@@H](c3ccc(C#CC4CC4)cc3)[C@@H]2C1	-0.42
CCCNC(=O)N1CC(=O)N2[C@H](CO)[C@@H](c3ccc(C#Cc4cccc(F)c4)cc3)[C@H]2C1	-3.7*
CCCNC(=O)N1CC2(CCN(C(=O)C3CCOCC3)CC2)c2c([nH]c3cc(OC)ccc23)[C@@H]1CO	-0.67
O=C(c1cccc(F)c1)N1CC(=O)N2[C@H](CO)[C@H](c3ccc(/C=C/c4ccccc4)cc3)[C@@H]2C1	-2.7
CC(C)NC(=O)N1CCCCN2[C@H](C1)[C@H](c1ccc(C#CC3CC3)cc1)[C@@H]2CO	-2.3
Cn1cnc(S(=O)(=O)N2CCCCN3[C@H](C2)[C@H](c2ccc(-c4ccccc4)cc2)[C@@H]3CO)c1	1.7
C/C=C/c1ccc([C@@H]2[C@@H](CO)N(C(=O)C3CC3)[C@H]2CN(C)C(=O)CN(C)C)cc1	0.98
OC[C@@H]1[C@H](c2ccc(C#Cc3ccccc3F)cc2)[C@H]2CN(Cc3cncnc3)CCCCN12	-9.7*
O=C(Nc1ccc(F)cc1)N1CC(=O)N2[C@H](CO)[C@@H](c3ccc(C#Cc4ccccc4)cc3)[C@@H]2C1	0.86
SMILES	IDE exosite inh
O=C(c1ccccn1)N1CC(=O)N2[C@H](C1)[C@@H](c1ccc(C#CCc3ccccc3)cc1)[C@@H]2CO	0.38
COc1cccc(S(=O)(=O)Nc2ccc3c(c2)C(=O)N(C)[C@H]2CC[C@H](CC(=O)NCC4CCCCC4)O[C@H]2CO3)c1	-1.4
OC[C@H]1[C@H](c2ccc(C#Cc3ccccc3)cc2)[C@H]2CN(Cc3cncnc3)CCCCN21	-7.8*
O=S(=O)(c1ccccc1)N1CCCCN2[C@H](CO)[C@@H](c3ccc(C#Cc4ccccc4)cc3)[C@H]2C1	0.73
O=C(CC1CC1)N1CC(=O)N2[C@H](CO)[C@@H](c3ccc(-c4cccnc4)cc3)[C@@H]2C1	-1.3
COc1ccccc1-c1ccc([C@@H]2[C@H](CO)N3CCCCN(Cc4ccncc4)C[C@@H]23)cc1	-8.9*
COCC(=O)NC[C@H]1N[C@H](CO)[C@H]1c1ccc(-c2ccccc2F)cc1	-3.3*
C/C=C/c1ccc([C@H]2[C@@H](CO)N(C(=O)CC)[C@@H]2CNC(=O)c2ccncc2)cc1	0.29
COCC(=O)N1[C@H](C#N)[C@@H](c2ccccc2-c2cccc(C)c2)[C@@H]1CO	0.064
N#Cc1ccc(-c2ccc([C@@H]3[C@@H](CO)N4C(=O)CNC[C@@H]34)cc2)cc1	0.64
CCCNC(=O)N1CC(=O)N2[C@@H](CO)[C@@H](c3ccc(C#Cc4cccc(F)c4)cc3)[C@@H]2C1	2.6
O=C(CN1CCOCC1)N1CCCCN2[C@@H](CO)[C@H](c3ccc(Br)cc3)[C@@H]2C1	-0.96
COCC#Cc1ccc([C@H]2[C@@H](CO)N3CCCCN(Cc4cncnc4)C[C@@H]23)cc1	1.7
O=C(NC1CCCC1)N1CC(=O)N2[C@H](CO)[C@H](c3ccc(/C=C/c4ccccc4)cc3)[C@@H]2C1	-0.53
CC(C)NC(=O)N1CC(=O)N2[C@H](CO)[C@@H](c3ccc(/C=C/c4ccccc4)cc3)[C@H]2C1	-6.9*
CS(=O)(=O)N1CC(=O)N2[C@H](CO)[C@@H](c3ccc(C#CC4CCCC4)cc3)[C@H]2C1	1.7
COc1cccc(C#Cc2ccc([C@@H]3[C@@H](CO)N(C(=O)C4CCCCC4)[C@H]3C#N)cc2)c1	4.7
Cn1cnc(S(=O)(=O)N2CCCCN3[C@@H](CO)[C@H](c4ccc(C#CC5CCCC5)cc4)[C@@H]3C2)c1	3.3
COCC(=O)N1CC2(CCN(C(=O)c3cccnc3)CC2)c2c([nH]c3cc(OC)ccc23)[C@@H]1CO	-0.12
CC(C)NC(=O)N1CCCCN2[C@@H](CO)[C@@H](c3ccc(C#C[C@H](C)O)cc3)[C@@H]2C1	0.3
CO[C@H]1CN(C)C(=O)c2cc(NC(=O)C3CCOCC3)ccc2OC[C@H](C)NC[C@H]1C	0.9
COCCN(C[C@H]1[C@H](c2ccccc2)[C@@H](CO)N1C(=O)C1CC1)C(C)=O	0.18
CN(C)CC#Cc1ccc([C@H]2[C@@H](CO)N3CCCCN(C(=O)CN(C)C)C[C@H]23)cc1	4
Cc1ccc(-c2ccc([C@H]3[C@H]4CN(C(=O)c5ccncc5)CC(=O)N4[C@H]3CO)cc2)cc1	0.4
Cc1cccc(S(=O)(=O)N2CCCCN3[C@H](C2)[C@@H](c2ccc(C#CC(C)C)cc2)[C@@H]3CO)c1	2.1
COc1ccc(NC(=O)N2CCCCN3[C@H](CO)[C@@H](c4ccc(-c5ccccc5C)cc4)[C@H]3C2)cc1	-1.1
O=C(C[C@H]1C=C[C@@H](NC(=O)c2ccncc2)[C@H](CO)O1)NCC1CC1	0.15
O=C(NC1CCCC1)N1CCCCN2[C@H](CO)[C@H](c3ccc(-c4cncnc4)cc3)[C@@H]2C1	3.7
